# Hits are enriched below; roughly 0.53% of the tested compounds scored in any of these assays.
# PrP UTR inh – inhibition of PrP 5' UTR reporter expression | cell-based PrP 5' UTR mRNA reporter, plate reader | inhibition, % (test concentration not listed) | 340,000 tested, 0.35% active; in the data active = inhibition above about 52%; note: 0 = median of the neutral control wells
# TcdB inh – TcdB glycohydrolase inhibitors, primary screen, biochemical, single point, plate reader. inhibition, % at 9.99 µM. 350,000 tested, 0.24% active. Toxin B (Clostridioides difficile), P18177. TcdB glycohydrolase enzymatic assay; in the data active = inhibition above about 10%
# Target sequence (P18177 whole entry, looked up): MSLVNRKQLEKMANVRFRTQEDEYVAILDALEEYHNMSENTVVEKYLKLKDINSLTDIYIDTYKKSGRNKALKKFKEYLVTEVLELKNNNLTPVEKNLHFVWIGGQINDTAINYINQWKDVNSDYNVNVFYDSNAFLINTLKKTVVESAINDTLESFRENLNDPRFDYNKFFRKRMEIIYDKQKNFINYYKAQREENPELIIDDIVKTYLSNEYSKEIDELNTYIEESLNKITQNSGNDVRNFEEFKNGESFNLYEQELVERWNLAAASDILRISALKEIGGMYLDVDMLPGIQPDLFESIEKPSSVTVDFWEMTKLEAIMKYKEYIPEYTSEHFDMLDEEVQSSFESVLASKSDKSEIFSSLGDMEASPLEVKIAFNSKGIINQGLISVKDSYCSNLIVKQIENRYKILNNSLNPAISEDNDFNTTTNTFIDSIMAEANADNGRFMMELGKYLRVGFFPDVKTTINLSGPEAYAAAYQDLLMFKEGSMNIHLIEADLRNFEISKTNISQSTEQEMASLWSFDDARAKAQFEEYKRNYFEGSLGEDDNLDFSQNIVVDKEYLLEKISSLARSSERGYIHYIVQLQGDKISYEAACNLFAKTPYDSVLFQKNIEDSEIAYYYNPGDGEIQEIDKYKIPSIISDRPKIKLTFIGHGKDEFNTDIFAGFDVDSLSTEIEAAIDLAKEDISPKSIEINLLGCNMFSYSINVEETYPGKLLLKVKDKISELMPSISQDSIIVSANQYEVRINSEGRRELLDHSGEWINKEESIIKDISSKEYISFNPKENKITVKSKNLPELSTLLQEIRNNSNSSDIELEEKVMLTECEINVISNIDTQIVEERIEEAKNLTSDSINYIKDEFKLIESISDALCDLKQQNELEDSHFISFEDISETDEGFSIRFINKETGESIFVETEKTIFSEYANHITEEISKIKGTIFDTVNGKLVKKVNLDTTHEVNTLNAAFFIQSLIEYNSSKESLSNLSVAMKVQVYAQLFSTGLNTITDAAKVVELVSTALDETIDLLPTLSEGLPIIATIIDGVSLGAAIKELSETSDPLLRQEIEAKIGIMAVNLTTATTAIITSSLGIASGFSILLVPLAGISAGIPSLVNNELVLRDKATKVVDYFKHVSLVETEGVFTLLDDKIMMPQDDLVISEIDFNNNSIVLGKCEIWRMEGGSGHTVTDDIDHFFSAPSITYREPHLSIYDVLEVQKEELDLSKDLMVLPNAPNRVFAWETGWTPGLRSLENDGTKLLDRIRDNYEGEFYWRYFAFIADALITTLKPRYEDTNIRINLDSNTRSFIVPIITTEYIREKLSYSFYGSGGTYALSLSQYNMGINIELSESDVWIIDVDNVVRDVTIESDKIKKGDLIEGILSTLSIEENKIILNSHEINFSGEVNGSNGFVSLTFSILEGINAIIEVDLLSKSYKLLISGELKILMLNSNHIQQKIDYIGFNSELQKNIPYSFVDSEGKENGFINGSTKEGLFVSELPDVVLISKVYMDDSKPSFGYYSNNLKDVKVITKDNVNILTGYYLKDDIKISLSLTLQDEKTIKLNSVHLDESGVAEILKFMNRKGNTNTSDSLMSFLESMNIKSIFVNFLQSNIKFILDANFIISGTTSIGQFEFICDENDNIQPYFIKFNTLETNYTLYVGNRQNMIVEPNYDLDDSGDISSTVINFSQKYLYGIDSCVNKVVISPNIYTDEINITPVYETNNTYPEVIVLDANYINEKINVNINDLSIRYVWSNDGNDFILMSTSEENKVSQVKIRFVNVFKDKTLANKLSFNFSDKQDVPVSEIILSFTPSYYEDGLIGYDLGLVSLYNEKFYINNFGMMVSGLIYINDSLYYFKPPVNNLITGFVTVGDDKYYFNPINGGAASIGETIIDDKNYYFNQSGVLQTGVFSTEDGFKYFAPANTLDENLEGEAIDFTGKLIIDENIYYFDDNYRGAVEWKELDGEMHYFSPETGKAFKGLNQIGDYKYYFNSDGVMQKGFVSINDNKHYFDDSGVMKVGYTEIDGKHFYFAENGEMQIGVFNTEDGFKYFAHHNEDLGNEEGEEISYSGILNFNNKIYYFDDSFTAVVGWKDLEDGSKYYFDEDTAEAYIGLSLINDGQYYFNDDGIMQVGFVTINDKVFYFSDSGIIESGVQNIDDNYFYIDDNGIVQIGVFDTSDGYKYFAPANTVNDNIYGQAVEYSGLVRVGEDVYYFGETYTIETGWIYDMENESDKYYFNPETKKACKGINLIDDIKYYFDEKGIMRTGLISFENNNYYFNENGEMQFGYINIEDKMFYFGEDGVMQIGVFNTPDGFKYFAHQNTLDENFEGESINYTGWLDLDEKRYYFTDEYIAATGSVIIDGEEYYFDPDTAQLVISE
# Y pestis TopoI – Yersinia pestis topoisomerase I inhibitors, primary screen, biochemical, cleavage product accumulation, plate reader, single point | AID 504884, 2011 | activity, % at 10 µM | DNA topoisomerase I (Yersinia pestis CO92) | Y. pestis Topo-I cleavage product accumulation | 360,000 tested, 0.064% active; in the data active = activity above about 50%, passing the limit was not always enough
# Mtb BioA inh – M. tuberculosis BioA enzyme inhibitors, primary screen, biochemical, plate reader, single point, HTS | purified M. tuberculosis BioA enzyme | inhibition, % at 9.99 µM | AID 602481, 2012 | 7,8-diaminopelargonic acid synthase BioA (Mycobacterium tuberculosis) | 360,000 tested, 0.096% active; in the data active = inhibition above about 40%
# PrP 5UTR single – prion 5' UTR mRNA inhibition, cherry-pick retest; shares compounds with PrP UTR inh; cell-based prion protein 5' UTR reporter, plate reader; inhibition, % at 2.5 µM; 1,100 tested, 48% active; in the data active = inhibition above about 54%
# An asterisk follows results filed as active; . = no result given.
SMILES,PrP UTR inh,TcdB inh,Y pestis TopoI,Mtb BioA inh,PrP 5UTR single
Oc1ccc2ccc3[nH]cnc3c2c1,-15,21*,3,-2,.
COc1ccc(C(NC(=O)c2cccnc2)c2cc(Cl)c3cccnc3c2O)cc1OC (configuration not stated),89*,.,-2,-4,30
C[C@@H]1CN([C@H](C)CO)C(=O)c2cc(NC(=O)NC3CCCCC3)ccc2O[C@@H]1CN(C)Cc1ccccc1,.,-3,.,0,.
COc1ccc(C(=O)NN(C)c2nc(C(F)(F)F)nc3ccccc23)cc1,71*,0,-4,.,90*
CN(C)c1ccc(Nc2nc(N)c3ccccc3n2)cc1,77*,1,-14,0,62*
CN(Cc1ccccc1)C(=O)COC(=O)c1cncc(Br)c1,72*,1,7,.,-14
Cc1ccc(NC(=O)O/N=C/c2c(C)nn(C(C)(C)C)c2C)cc1Cl,88*,0,21,10,87*
CCn1c(C)cc(C(=O)CN2C(=O)c3ccccc3S2(=O)=O)c1C,67*,0,0,6,69*
Cc1c(C(=O)c2ccc(F)cc2)c2ccccn2c1CCc1ccccn1,-15,-2,-7,.,.
CN1CCN(C(=O)C2=C[C@H](C3CC3)C[C@H](OCCCCO)O2)CC1,.,1,.,-2,.
C[C@@H]1CN([C@H](C)CO)C(=O)Cc2cc(NS(=O)(=O)c3ccc(F)cc3)ccc2O[C@H]1CN(C)Cc1ccc2c(c1)OCO2,.,1,.,-2,.
N/C(=N\OC(=O)c1ccc2ccccc2c1)c1ccccn1,53*,2,5,8,40
O=C(NC1CCCCC1)N[C@H]1CC[C@@H](CC(=O)N2CCOCC2)O[C@@H]1CO,.,0,.,-2,.
O=c1cc(O)c2ccc(O)cc2o1,-5,1,-1,0,.
CC(=O)N1CCc2c(sc(NC(=O)c3ccc([N+](=O)[O-])o3)c2C#N)C1,34,1,-9,3,.
CN=c1scc(-c2ccccc2F)n1/N=C/c1ccc[nH]1,92*,-3,-10,.,91*
CCCCCC(=O)N[C@@H](c1ccccc1)[C@@H](O)C(=O)O[C@H]1C[C@@]2(O)[C@@H](OC(=O)c3ccccc3)C3[C@](C)(C(=O)[C@H](OC(C)=O)C(=C1C)C2(C)C)[C@@H](O)C[C@H]1OC[C@@]31OC(C)=O (some centres not stated),43,0,27,-2,.
C[C@H]1CN([C@@H](C)CO)C(=O)Cc2cc(NC(=O)Cn3cnnn3)ccc2O[C@H]1CN(C)Cc1ccc2c(c1)OCO2,.,0,.,6,.
CCOc1ccc(OCc2cccc(C(=O)N3CCOCC3)c2)cc1,61*,.,-10,-2,70*
C[C@@H]1CN([C@H](C)CO)C(=O)c2cccc(NC(=O)c3ccc(-c4nccs4)cc3)c2O[C@H]1CN(C)C(=O)Nc1cccc2ccccc12,.,1,.,-1,.
CCOc1ccc(Nc2nc(N)c3ccccc3n2)cc1,56*,1,-14,0,41
C[C@@H]1CN([C@@H](C)CO)C(=O)c2cc(NC(=O)Nc3ccccc3)ccc2O[C@H]1CN(C)C(=O)Nc1ccc(C(F)(F)F)cc1,.,1,.,-1,.
CO[C@@H]1CN(C)C(=O)c2ccc(NC(=O)C3CC3)cc2OC[C@@H](C)N(CCc2ccccc2)C[C@@H]1C,.,-3,.,6,.
CC1CCc2c(sc(NC(=O)CSc3ncn[nH]3)c2C#N)C1 (configuration not stated),70*,1,2,1,79*
NC(=O)c1nsc(C(=O)N(CC(=O)NCc2ccc3c(c2)OCO3)C2CCCC2)c1N,76*,.,5,0,-16
O=S(=O)(O)CCS,-14,0,3,0,.
Cc1nn(-c2ccccc2)c(C)c1/C=N/NC(=O)c1cc(-c2ccccc2)n[nH]1,66*,.,-1,.,80*
O=C(CCS(=O)(=O)Cc1ccccc1)N1CCN(c2ccc([N+](=O)[O-])cc2)CC1,80*,2,1,16,-7

# Bioassay records: PubChem, Broad Institute
